EP2 mod: EP2 receptor (human) modulation; induction, % at 25 µM; P43116; 0.83% of 260,000 active; EP2-expressing cells, cAMP HTRF FRET, PGE2 co-stimulation;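 active = compounds whose cAMP rise, as percent of the full-agonist control response, exceeds 60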;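 also: rat C6 glioma line stably carrying human EP2 under a CMV promoter; the protocol text gives 20 µM as final concentration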
Target sequence (P43116 whole entry, looked up): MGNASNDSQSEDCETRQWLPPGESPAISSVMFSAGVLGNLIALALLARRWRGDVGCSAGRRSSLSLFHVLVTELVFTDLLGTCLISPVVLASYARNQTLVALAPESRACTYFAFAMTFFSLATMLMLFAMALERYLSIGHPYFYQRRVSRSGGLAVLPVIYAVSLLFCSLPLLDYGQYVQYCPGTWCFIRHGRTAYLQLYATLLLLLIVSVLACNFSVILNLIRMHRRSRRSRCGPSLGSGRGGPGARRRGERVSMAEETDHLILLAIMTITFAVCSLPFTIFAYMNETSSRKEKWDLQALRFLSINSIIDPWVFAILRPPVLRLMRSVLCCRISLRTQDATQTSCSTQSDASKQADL
GSH fluor: GSH bead compound fluorescence profile; GSH beads flow cytometry, compound fluorescence 488/530 nm; active compounds read high; fluorescence (KMESF) at 10 µM; AID 1776; 0.25% of 190,000 active; in the data active = fluorescence above about 89;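 also: glutathione beads carrying GST-tagged Bcl family fusion proteins plus one bare bead set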
HMGR II inh: E. faecalis class II HMG-CoA reductase inhibition; AID 1066; purified E. faecalis HMGR, NADPH absorbance 340 nm kinetic; inhibition, % at 10 µM; 0.41% of 190,000 active;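 active = inhibition above a set limit, the median over all tested compounds plus 3 SD, cut at about 9.5% in these data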;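 also: enzyme runs in reverse so mevalonate oxidation gives rising NADPH absorbance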
PGE2 EP2 inh: EP2 receptor (human) inhibition. P43116. C6 glioma cells expressing human EP2, cAMP TR-FRET; cells stimulated with saturating PGE2. inhibition, % at 25 µM. 0.52% of 260,000 active. AID 1422;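 active = percent inhibition above 40 after rounding to a whole number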;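 also: rat C6 glioma host cells with rolipram phosphodiesterase inhibitor present; the protocol text gives 20 µM as final concentration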
Avidin fluor: compound fluoresces at 488/530 nm on avidin beads; compound fluorescence 488/530 nm, flow cytometry; active compounds read high; fluorescence (KMESF) at 10 µM; 0.38% of 220,000 active; in the data active = fluorescence above about 47
Each line names hits and unclear results; the compound was inactive in the other large screens; ! = not active in a repeat. Hits are enriched below; roughly 2.1% of the tested compounds scored in any of these assays.

O=C(c1cc(-c2ccc(Cl)cc2Cl)on1)N1CCCCC1	none (no result: GSH fluor, HMGR II inh, Avidin fluor)
CCOC(=O)C(NC(C)=O)(Nc1ccc(F)cc1)C(F)(F)F (stereo unspecified)	Avidin fluor 260
CCc1ccc(OCc2nnc(SCC(=O)NCc3ccco3)n2CC)cc1	none (no result: GSH fluor, HMGR II inh, Avidin fluor)
CCOC(=O)C1CCCN(C(=O)c2cc(-c3ccc(F)cc3)nc3ccccc23)C1 (stereo unspecified)	none
COc1ccc(CN(Cc2ccc3ncccc3c2)CC2CCCO2)c(OC)c1OC (stereo unspecified)	none (no result: GSH fluor, HMGR II inh, Avidin fluor)
COc1ccc(C2/C(=C(/O)c3ccc(F)cc3)C(=O)C(=O)N2CC2CCCO2)c(OC)c1 (stereo unspecified)	none (no result: GSH fluor, HMGR II inh, Avidin fluor)
COCCOC(=O)c1c(NC(=O)CN2CCOCC2)sc(C(N)=O)c1C	HMGR II inh 16.9
O=c1c2ccccc2nc(/C=C/c2cccnc2)n1Cc1ccccc1	none
O=C(O)C(Cc1ccccc1)N1C(=O)C2CCCCC2C1=O (stereo unspecified)	HMGR II inh 17
Cc1cc(C)c[n+](-c2nc3ccccc3nc2C(=C=[N-])C#N)c1	GSH fluor 238!
CCOC(=O)N1CCN(c2cc(NCCO)c([N+](=O)[O-])c3nonc23)CC1	HMGR II inh 13, Avidin fluor 103
O=C1c2ccccc2C(=O)c2c(Nc3cc4c5c(ccc6c7ccc8c9c(cc(Nc%10cccc%11c%10C(=O)c%10ccccc%10C%11=O)c(c3c56)c97)-c3ccccc3C8=O)C(=O)c3ccccc3-4)cccc21	PGE2 EP2 inh 44 (no result: GSH fluor, HMGR II inh, Avidin fluor)
CCC(Sc1ccccn1)C(=O)Nc1cccc([N+](=O)[O-])c1 (stereo unspecified)	HMGR II inh 14
COc1ccc(CC(=O)N2CCC(O)(c3ccccn3)CC2)cc1	none (no result: GSH fluor, HMGR II inh, PGE2 EP2 inh, Avidin fluor)
CCNc1nc(NC(C)C)nc(SCCOC(=O)c2ccccc2)n1	EP2 mod 61
Cc1ccc(C(=O)CSc2ccccn2)cc1	Avidin fluor 65
CC1=CC(C)(C)N(C(=O)CSc2nnc(N)s2)c2cc(C)c(C)cc21	EP2 mod 62
COc1cc(OC)c(C2NC(=O)NC(C)=C2C(C)=O)cc1OC (stereo unspecified)	none (no result: GSH fluor, HMGR II inh, Avidin fluor)
CN(C)Cc1c(O)ccc2ccccc12	none (no result: GSH fluor, HMGR II inh)
CO[C@@H]1/C=C\O[C@]2(C)Oc3c(C)c(O)c4c(O)c(c(CN5CCN(C)CC5)c(O)c4c3C2=O)NC(=O)C(C)=C/C=C\[C@@H](C)[C@@H](O)[C@H](C)[C@@H](O)[C@H](C)[C@H](OC(C)=O)[C@@H]1C	PGE2 EP2 inh 40 (no result: GSH fluor, HMGR II inh, Avidin fluor)
COc1ccc(-c2nc(CN3CCCCC3c3cccnc3)c(C)o2)c(F)c1 (stereo unspecified)	HMGR II inh 16
Cc1cc2c(s1)c1cnn(CC(=O)N3CCCCC3)c(=O)c1n2C	none (no result: GSH fluor, HMGR II inh, PGE2 EP2 inh, Avidin fluor)
C[N+]1([C@H](CO)Cc2c[nH]c3ccccc23)Cc2ccccc2C1	PGE2 EP2 inh 50 (no result: GSH fluor, HMGR II inh, Avidin fluor)
COc1ccc(CN(Cc2cc3c(C)ccc(C)c3[nH]c2=O)S(=O)(=O)c2ccc(OC)cc2)cc1	none (no result: GSH fluor, HMGR II inh, Avidin fluor)
O=C(Cc1cccs1)Nc1cccc(-c2nc3cc4ccccc4cc3[nH]2)c1	PGE2 EP2 inh 117.3
CC(=O)NC1(c2ccc(F)cc2)CCN(Cc2cccc(OC(C)C)c2)CC1	none (no result: GSH fluor, HMGR II inh, Avidin fluor)
O=C1OC(c2cccs2)=N/C1=C/c1ccc(-c2cccc(C(=O)O)c2)o1	HMGR II inh 16
COc1ccc2c(c1)cc(C)c1nn(CC(=O)N(C)C)c(=O)n12	none (no result: GSH fluor, HMGR II inh, PGE2 EP2 inh, Avidin fluor)
Cc1ccc(NN2C(=O)C=C(c3ccccc3)C2=O)cc1	PGE2 EP2 inh 48.0
O=C(Cn1cc(C(F)(F)F)ccc1=O)Nc1cc(S(=O)(=O)N2CCOCC2)ccc1Cl	none
CCC(=O)N1CCc2cc(-c3csc(NC(=O)c4cccc(F)c4)n3)ccc21	none (no result: GSH fluor, HMGR II inh, Avidin fluor)
COc1cc2c(cc1OC)CN(C(C)C(=O)N1CCc3ccccc31)CC2 (stereo unspecified)	HMGR II inh 19
C(=N\N1CCN(C2c3ccccc3-c3ccccc32)CC1)/c1ccncc1	EP2 mod 61
Clc1ccc2[nH]c3c(N4CCC5(CC4)OCCO5)ncnc3c2c1	PGE2 EP2 inh 46
Cc1nc(N2CCOCC2)c2nnn(Cc3ccccc3Cl)c2n1	none (no result: GSH fluor, HMGR II inh, Avidin fluor)
Cc1c(N=Cc2c(O)n(Cc3ccco3)c(=O)c3ccccc23)c(=O)n(-c2ccccc2)n1C	GSH fluor 136
CCc1cccc(CC)c1NC(=O)COC(=O)c1cccc(S(=O)(=O)N2CCc3ccccc3C2)c1	none
CC(NCCC(c1ccccc1)c1ccccc1)c1ccccc1 (stereo unspecified)	HMGR II inh 18.9 (no result: Avidin fluor)
COc1cc2c(cc1CN(Cc1ccc3c(c1)OCO3)CC(C)O)CCC2 (stereo unspecified)	none (no result: GSH fluor, HMGR II inh, Avidin fluor)
CNc1cccc2c1C(=O)c1ccccc1C2=O	none
C=C(C)CSc1nc2ccccc2c(=O)n1Cc1ccccc1	none (no result: GSH fluor, HMGR II inh, Avidin fluor)
CN(C)c1oc(COc2ccc(F)cc2)nc1C#N	none
O=C(CN1C(=O)c2ccccc2C1=O)NC1(C(=O)O)CCCC1	none (no result: GSH fluor, HMGR II inh, Avidin fluor)
CCCNC(=O)Cn1nc(CC)n2c(cc3sccc32)c1=O	none (no result: GSH fluor, HMGR II inh, PGE2 EP2 inh, Avidin fluor)

Screening results as filed in PubChem BioAssay.
